{"source": "ChEMBL document CHEMBL3988442", "about": "“University of Dundee, Small-Polar-MMV Screening Library” (2021)"}
{"target": "T1, Aspartate--tRNA(Asp/Asn) ligase (Mycobacterium tuberculosis (strain ATCC 25618 / H37Rv)) (UniProt P9WFW3)", "T1 sequence (whole entry)": "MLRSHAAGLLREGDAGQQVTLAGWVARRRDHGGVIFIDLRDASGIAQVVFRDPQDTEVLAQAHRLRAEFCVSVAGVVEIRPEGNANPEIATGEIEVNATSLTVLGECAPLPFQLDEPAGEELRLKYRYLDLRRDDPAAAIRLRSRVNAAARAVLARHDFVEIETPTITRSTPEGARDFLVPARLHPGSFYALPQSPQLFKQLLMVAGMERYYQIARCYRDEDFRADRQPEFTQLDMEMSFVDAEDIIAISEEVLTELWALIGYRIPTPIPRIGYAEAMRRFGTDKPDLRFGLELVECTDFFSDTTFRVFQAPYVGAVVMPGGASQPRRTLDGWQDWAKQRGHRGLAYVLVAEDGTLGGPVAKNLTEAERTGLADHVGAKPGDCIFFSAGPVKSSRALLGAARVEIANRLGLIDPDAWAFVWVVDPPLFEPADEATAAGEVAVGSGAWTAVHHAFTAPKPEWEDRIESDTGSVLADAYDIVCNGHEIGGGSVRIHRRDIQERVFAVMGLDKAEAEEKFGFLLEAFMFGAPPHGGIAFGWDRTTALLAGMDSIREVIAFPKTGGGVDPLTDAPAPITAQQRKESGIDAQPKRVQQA", "assay": "Assay for Asp RNA synthetase-1 from Mycobacterium tuberculosis", "type": "functional", "set-up": "scale not given: direction of the effect not stated beside the values", "conditions": "30 µM", "units": {"Percent Effect": "%"}}
{"smiles": "Cc1cc2nc(SCC(=O)N3CCCC3)n(C(C)C)c(=O)c2[nH]1", "Percent Effect": 0.509}
{"smiles": "CN(C)c1ccccc1C(=O)N1C[C@@H](CN2CCCCC2)[C@@H](CO)C1", "Percent Effect": -5.26}
{"smiles": "Cn1ccc2c(C(=O)N3CCC(C(N)=O)CC3)cccc21", "Percent Effect": 0.465}
{"smiles": "CC(NC(=O)CCn1cncn1)c1nnc2n1CCCCC2", "note": "(stereo not given)", "Percent Effect": -0.486}
{"smiles": "CCc1ccccc1C(=O)N1CCN(S(C)(=O)=O)[C@@H](C)C1", "Percent Effect": 0.259}
{"smiles": "CCc1nnc2n1CCN(C(=O)c1cc(Br)c[nH]1)C2", "Percent Effect": -3.52}
{"smiles": "Cc1cnc(CN(C)C2CCN(Cc3ccccc3C#N)C2)o1", "note": "(stereo not given)", "Percent Effect": -4.54}
{"smiles": "Cc1csc(N2CCCN(C(=O)C3(C#N)CCCCC3)CC2)n1", "Percent Effect": -4.79}
{"smiles": "CCCc1nc(C(C)(C)NC(=O)C2CC(=O)N(CC3CC3)C2)no1", "note": "(stereo not given)", "Percent Effect": 3.35}
{"smiles": "CCc1cnc(CN2CCCC2c2noc(C3CC3)n2)o1", "note": "(stereo not given)", "Percent Effect": 2.19}
{"smiles": "CC(=O)N1CCC(Oc2ccc(C#N)cn2)CC1", "Percent Effect": -4.74}
{"smiles": "OCc1ccc(Cl)c(NCc2cccnc2)c1", "Percent Effect": 1.83}
{"smiles": "Cc1cccc(N2CCN(CCCNC(=O)c3nccn3C)CC2)c1", "Percent Effect": -3.22}
{"smiles": "Cc1ccc(OC2(C(=O)O)CCN(C(=O)c3nc(C)oc3C)CC2)cn1", "Percent Effect": -2.19}
{"smiles": "O=c1cccnn1CC1CN(Cc2ccsc2)Cc2nccn2C1", "note": "(stereo not given)", "Percent Effect": 7.43}
{"smiles": "Cc1c(I)cccc1C(=O)NCC1(CO)CC1", "Percent Effect": 0.747}
{"smiles": "c1nc2c(c(C3CC3)n1)CCN(Cc1ccc3c(c1)OCO3)CC2", "Percent Effect": -2.19}
{"smiles": "Cc1ccc(-c2cc(N)c(=O)n(CC(=O)NCC3CC3)n2)s1", "Percent Effect": 4.48}
{"smiles": "CC(C)Cc1cc(C(=O)NCCc2ccc(S(C)(=O)=O)cc2)[nH]n1", "Percent Effect": 3.53}
{"smiles": "CNc1nc(CNC(=O)Nc2ccccc2-c2noc(C)n2)cs1", "Percent Effect": -2.92}
{"smiles": "Cc1ncc(CN(C)C2CCCN(Cc3noc(C4CC4)n3)C2)s1", "note": "(stereo not given)", "Percent Effect": -2.9}
{"smiles": "O=C(NCCn1nc2ccccn2c1=O)c1cccc2[nH]ncc12", "Percent Effect": -0.633}
{"smiles": "Cc1ccc(C(=O)NCCNc2ncccc2C#N)c(=O)[nH]1", "Percent Effect": -1.85}
{"smiles": "COc1cc(S(=O)(=O)N2CCc3ccc(F)cc32)cc(C(=O)O)c1OC", "Percent Effect": 1.4}
{"smiles": "COc1c(CNCC(c2cccc(F)c2)N(C)C)c(C(C)C)nn1C", "note": "(stereo not given)", "Percent Effect": -3.2}
{"smiles": "c1cc2n(n1)CC(CNCc1ccc(OCC3CC3)nc1)CN2", "note": "(stereo not given)", "Percent Effect": 0.395}
{"smiles": "COCC1COCCC12CCN(C(=O)CCOc1ccccc1)CC2", "note": "(stereo not given)", "Percent Effect": 1.23}
{"smiles": "NC(=O)C1CN(C(=O)Nc2ccccc2N2CCCCCC2)CCO1", "note": "(stereo not given)", "Percent Effect": 0.991}
{"smiles": "Cc1cnn(CCC(=O)N2CCCN(c3ncccc3C#N)CC2)c1", "Percent Effect": -6.54}
{"smiles": "CC(C)c1noc(CN2CCN(C(=O)c3ccccc3F)CC2)n1", "Percent Effect": -2.91}
{"smiles": "CCn1cnnc1CNC(=O)NC(C)c1cccs1", "note": "(stereo not given)", "Percent Effect": 0.243}
{"smiles": "CC1=Nc2c(c(=O)[nH]n2C2CCOCC2)C(c2cccc(Br)c2)S1", "note": "(stereo not given)", "Percent Effect": 0.0871}
{"smiles": "CC(C)CCNC(=O)c1sccc1N(C)S(=O)(=O)c1ccccc1", "Percent Effect": 5.12}
{"smiles": "c1cnnc(N2CCCC(NCc3nc(C4CC4)no3)C2)c1", "note": "(stereo not given)", "Percent Effect": 6.87}
{"smiles": "Cc1scc(C(=O)N2CCC3(CCCN(C)C3=O)C2)c1-c1ccccc1", "note": "(stereo not given)", "Percent Effect": 2.02}
{"smiles": "CC(C)c1n[nH]c(C(=O)Nc2ccncc2)c1Br", "Percent Effect": -4.8}
{"smiles": "CN(C)S(=O)(=O)N1C[C@H](Oc2cccnc2)[C@H]2OCCC[C@H]21", "Percent Effect": 2.32}
{"smiles": "COCCN1C[C@@H]2CN(Cc3cccc(F)c3)CCC[C@]2(C(=O)O)C1", "Percent Effect": 6.95}
{"smiles": "Cc1ccc2cnn(CCC(=O)Nc3c(C)nn(C)c3C)c2c1", "Percent Effect": 0.535}
{"smiles": "Cc1nc(CNC(=O)NCC(O)c2ccc(F)c(F)c2)cs1", "note": "(stereo not given)", "Percent Effect": -2.91}
{"target": "Shiga toxin 2 (Escherichia coli O157:H7) (UniProt P09385+P09386)", "assay": "E. coli 0.157:H7 Shiga Toxin SOP - stx2 screening assay", "type": "functional", "set-up": "scale not given: direction of the effect not stated beside the values", "conditions": "30 µM", "units": {"Percent Effect": "%"}}
{"smiles": "Cc1cc2nc(SCC(=O)N3CCCC3)n(C(C)C)c(=O)c2[nH]1", "Percent Effect": -18}
{"smiles": "CN(C)c1ccccc1C(=O)N1C[C@@H](CN2CCCCC2)[C@@H](CO)C1", "Percent Effect": 17.7}
{"smiles": "Cn1ccc2c(C(=O)N3CCC(C(N)=O)CC3)cccc21", "Percent Effect": -43.9}
{"smiles": "CC(NC(=O)CCn1cncn1)c1nnc2n1CCCCC2", "note": "(stereo not given)", "Percent Effect": -13.7}
{"smiles": "CCc1ccccc1C(=O)N1CCN(S(C)(=O)=O)[C@@H](C)C1", "Percent Effect": -3}
{"smiles": "CCc1nnc2n1CCN(C(=O)c1cc(Br)c[nH]1)C2", "Percent Effect": -47.9}
{"smiles": "Cc1cnc(CN(C)C2CCN(Cc3ccccc3C#N)C2)o1", "note": "(stereo not given)", "Percent Effect": -34.4}
{"smiles": "Cc1csc(N2CCCN(C(=O)C3(C#N)CCCCC3)CC2)n1", "Percent Effect": 27.1}
{"smiles": "CCCc1nc(C(C)(C)NC(=O)C2CC(=O)N(CC3CC3)C2)no1", "note": "(stereo not given)", "Percent Effect": 20}
{"smiles": "CCc1cnc(CN2CCCC2c2noc(C3CC3)n2)o1", "note": "(stereo not given)", "Percent Effect": 19.7}
{"smiles": "CC(=O)N1CCC(Oc2ccc(C#N)cn2)CC1", "Percent Effect": -70.8}
{"smiles": "OCc1ccc(Cl)c(NCc2cccnc2)c1", "Percent Effect": -19.3}
{"smiles": "Cc1cccc(N2CCN(CCCNC(=O)c3nccn3C)CC2)c1", "Percent Effect": -11.1}
{"smiles": "Cc1ccc(OC2(C(=O)O)CCN(C(=O)c3nc(C)oc3C)CC2)cn1", "Percent Effect": 0.158}
{"smiles": "O=c1cccnn1CC1CN(Cc2ccsc2)Cc2nccn2C1", "note": "(stereo not given)", "Percent Effect": 5.53}
{"smiles": "Cc1c(I)cccc1C(=O)NCC1(CO)CC1", "Percent Effect": 0.906}
{"smiles": "c1nc2c(c(C3CC3)n1)CCN(Cc1ccc3c(c1)OCO3)CC2", "Percent Effect": -20.6}
{"smiles": "Cc1ccc(-c2cc(N)c(=O)n(CC(=O)NCC3CC3)n2)s1", "Percent Effect": 3.54}
{"smiles": "CC(C)Cc1cc(C(=O)NCCc2ccc(S(C)(=O)=O)cc2)[nH]n1", "Percent Effect": -19.9}
{"smiles": "CNc1nc(CNC(=O)Nc2ccccc2-c2noc(C)n2)cs1", "Percent Effect": 13.1}
{"smiles": "Cc1ncc(CN(C)C2CCCN(Cc3noc(C4CC4)n3)C2)s1", "note": "(stereo not given)", "Percent Effect": 11.1}
{"smiles": "O=C(NCCn1nc2ccccn2c1=O)c1cccc2[nH]ncc12", "Percent Effect": -25.7}
{"smiles": "Cc1ccc(C(=O)NCCNc2ncccc2C#N)c(=O)[nH]1", "Percent Effect": -19.7}
{"smiles": "COc1cc(S(=O)(=O)N2CCc3ccc(F)cc32)cc(C(=O)O)c1OC", "Percent Effect": 2.68}
{"smiles": "COc1c(CNCC(c2cccc(F)c2)N(C)C)c(C(C)C)nn1C", "note": "(stereo not given)", "Percent Effect": -15.5}
{"smiles": "c1cc2n(n1)CC(CNCc1ccc(OCC3CC3)nc1)CN2", "note": "(stereo not given)", "Percent Effect": -66.4}
{"smiles": "COCC1COCCC12CCN(C(=O)CCOc1ccccc1)CC2", "note": "(stereo not given)", "Percent Effect": 0.928}
{"smiles": "NC(=O)C1CN(C(=O)Nc2ccccc2N2CCCCCC2)CCO1", "note": "(stereo not given)", "Percent Effect": 7.25}
{"smiles": "Cc1cnn(CCC(=O)N2CCCN(c3ncccc3C#N)CC2)c1", "Percent Effect": -34.1}
{"smiles": "CC(C)c1noc(CN2CCN(C(=O)c3ccccc3F)CC2)n1", "Percent Effect": 12.1}
{"smiles": "CCn1cnnc1CNC(=O)NC(C)c1cccs1", "note": "(stereo not given)", "Percent Effect": -10.2}
{"smiles": "CC1=Nc2c(c(=O)[nH]n2C2CCOCC2)C(c2cccc(Br)c2)S1", "note": "(stereo not given)", "Percent Effect": 15}
{"smiles": "CC(C)CCNC(=O)c1sccc1N(C)S(=O)(=O)c1ccccc1", "Percent Effect": -20}
{"smiles": "c1cnnc(N2CCCC(NCc3nc(C4CC4)no3)C2)c1", "note": "(stereo not given)", "Percent Effect": -18.7}
{"smiles": "Cc1scc(C(=O)N2CCC3(CCCN(C)C3=O)C2)c1-c1ccccc1", "note": "(stereo not given)", "Percent Effect": 8.94}
{"smiles": "CC(C)c1n[nH]c(C(=O)Nc2ccncc2)c1Br", "Percent Effect": 4.1}
{"smiles": "CN(C)S(=O)(=O)N1C[C@H](Oc2cccnc2)[C@H]2OCCC[C@H]21", "Percent Effect": -12}
{"smiles": "COCCN1C[C@@H]2CN(Cc3cccc(F)c3)CCC[C@]2(C(=O)O)C1", "Percent Effect": -10.4}
{"smiles": "Cc1ccc2cnn(CCC(=O)Nc3c(C)nn(C)c3C)c2c1", "Percent Effect": -34.7}
{"smiles": "Cc1nc(CNC(=O)NCC(O)c2ccc(F)c(F)c2)cs1", "note": "(stereo not given)", "Percent Effect": 4.89}
